Screens: PubChem, several laboratories
SKKanGAS inh: inhibitors of SKKanGAS S. pyogenes growth in kanamycin (SK-promoter or general growth effect). actives 1.3% (n = 300,000). BacTiter-Glo, 6 h. inhibition, % at 7.5 µM;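 active = mean replicate score, as percent of positive control median, at least 50; inconclusive = mean below 50 but one replicate at or above 50; inactive = mean and every replicate below 50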;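 note: strain carries kanamycin resistance gene driven by streptokinase promoter and grows in 40 µg/ml kanamycin; loss of luminescence reflects streptokinase promoter inhibition or plain growth inhibition; 0% = median of DMSO wells and 100% = positive control at its reference dose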
CR mimetic SO: yeast age-related superoxide inhibition as caloric restriction mimetic. S. cerevisiae aged cells, superoxide DHE fluorescence; active compounds read low. AID 2690. actives 0.18% (n = 330,000). superoxide response (% of plate mean), % at 10 µM;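 active = superoxide response under a set limit, about three screen SD below normal, cut at about 65% in these data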;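 note: yeast aged for seven days with compound at 30 °C before DHE staining; 100% = average MFI of all compound-treated wells on the plate with controls excluded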
Calb FLC: affects C. albicans growth with fluconazole; C. albicans CaCi-2 (fluconazole-resistant clinical isolate) + fluconazole, Alamar Blue growth, 48 h; growth inhibition, % (no concentration beside the values); actives 0.57% (n = 300,000);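 active = growth inhibition above about 58% in most replicates, limit read from the data, passing the limit was not always enough; inconclusive = exactly half the replicates above a set limit; inactive = most replicates below a set limit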;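 note: all wells also contain fluconazole at 8 µg/ml as a sub-toxic cotreatment; 0% = median of DMSO wells and 100% = median of geldanamycin control wells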
Platelet DG rel: modulates dense granule release in human platelets. inhibition, %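 (compounds screened at 7.5 µM in platelet-rich plasma)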. human platelet-rich plasma, SFLLRN dense granule ATP release, luminescence. actives 0.22% (n = 300,000);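 active = mean replicate score, as percent of positive control, at or above 50; inconclusive = mean below 50 but at least one replicate at or above 50; inactive = mean and every replicate below 50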
PolyA inh: blocks polyadenylation in yeast reporter cells | S. cerevisiae SKY197-pL101 polyadenylation reporter, beta-gal luminescence; efflux-impaired pdr1/pdr3 knockout yeast; score 100 = 6 SD above DMSO | activity score, % at 12 µM | actives 0.02% (n = 300,000) | AID 1875;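 active = lowest replicate activity score at least 50, where 100 means six control SD above control mean; inconclusive = lowest score under 50 but half or more replicates reach 50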;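 note: yeast exposed to compound for 9 h at 30 °C; higher score means more reporter readthrough which indicates perturbed polyadenylation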
Numbers without * were called inactive; ? = inconclusive; · = not tested or not shown. Rows were chosen to be rich in hits. Some 2% of all compounds tested hit in one or more screens of this group.

SMILES | SKKanGAS inh | CR mimetic SO | Calb FLC | Platelet DG rel | PolyA inh
COc1ccc(CNC(=O)CC2C[C@H](C(=O)N3CCCCC3)[C@@]3(C)c4[nH]c5ccccc5c4CCN3C2=O)cc1OC (stereo partly specified) | · | 108 | · | · | ·
Cc1cccc(OCc2n[nH]c(=S)n2Cc2ccccc2)c1 | 6 | 113 | 45 | -5 | -12
Cc1cc(C)nc(N/N=C2/CCCC/C2=C\c2ccccc2)n1 | 34 | 102 | -2 | 10 | -15
Cc1n[nH]c(C)c1CCCCOc1ccccc1F | 68* | 97 | -12 | · | -14
O=C(NC1CCN(C(=O)Nc2cccc(Cl)c2)CC1)c1ccco1 | 6 | 91 | -6 | -1 | -18
O=C(Nc1ccc(Cl)c(Cl)c1)Nc1ccon1 | 67* | 106 | 71 | 23 | 14
CC(C)CCN(CCC(C)C)CC(O)Cn1c2ccccc2c(=O)c2ccccc21 (stereo unspecified) | 2 | 106 | 29 | 8 | 21
O=C1NC(=Nc2ccc(F)cc2)SC1Cc1ccc(F)cc1 (stereo unspecified) | 4 | 100 | -2 | 6 | -11
Cc1ccc(-c2nnn(CC(=O)N(C)C3CCCCC3)n2)o1 | -2 | 105 | 9 | -7 | -5
C/C(=N\NC(=O)c1ccc(F)cc1)c1ccccn1 | 89* | 100 | -10 | -4 | -2
CC(=O)NC(c1cccs1)c1cc([N+](=O)[O-])c2cccnc2c1O (stereo unspecified) | 15 | 122 | 81* | 12 | -17
COc1ccc(S(=O)(=O)N(C)C[C@H]2Oc3ccc(NC(=O)Nc4ccc5c(c4)OCO5)cc3C(=O)N([C@H](C)CO)C[C@@H]2C)cc1 | · | 88 | · | · | ·
CN1/C(=C\C(=O)Nc2ccc(Br)cc2)C(C)(C)c2ccccc21 | 71* | 97 | 0 | -4 | -6
O=S(=O)(NCc1ccccc1)c1ccccc1NCCc1ccccc1 | · | 52* | · | · | ·
O=C(c1cccc(C(F)(F)F)c1)c1c[nH]c(C(=O)NCC2CCCO2)c1 (stereo unspecified) | -2 | 109 | 27 | -1 | 7
CCN(CC)c1ccc(/C=N/NC(=O)OC)c(O)c1 | -2 | 68 | 1 | · | -3
CCCN(CC(=O)Nc1ccccc1Br)CC(=O)Nc1ccc(F)c(F)c1F | 2 | 94 | -2 | 12 | -3
Cc1cc(NC(=S)N(Cc2ccc(Cl)cc2)Cc2ccc(C(=O)O)cc2)ccc1Cl | 64* | 105 | 17 | 0 | -3
CCc1cc(=O)n2[nH]c(C)c(-c3ccc(OC)cc3)c2n1 | -2 | 97 | 6 | -8 | 5
Cc1oc2cc(Br)c(O)c(Br)c2c1-c1ccccc1 | 83* | 90 | 6 | -3 | -52
COc1ccc(Cl)cc1C(Nc1cccnc1)c1ccc2cccnc2c1O (stereo unspecified) | 69* | 115 | 102* | -4 | 0
CCOC(=O)Cc1csc(NC(=O)c2ccc(Br)cc2)n1 | -3 | 95 | -2 | 0 | 1
O=C(Nc1cccc([N+](=O)[O-])c1)c1cc2ccccc2cc1O | 74* | 107 | 40 | -10 | -13
COc1cc(/C=C/c2cccc[n+]2C)ccc1OCC(=O)Nc1ccccc1C | 3 | 103 | 3 | 7 | 13
C[C@H](CO)N1C[C@H](C)[C@@H](CN(C)S(C)(=O)=O)Oc2c(NC(=O)c3ccncc3)cccc2C1=O | · | 117 | · | · | ·
SMILES | SKKanGAS inh | CR mimetic SO | Calb FLC | Platelet DG rel | PolyA inh
COc1ccccc1/C=N/Nc1nccnc1Cl | 7 | 87 | -16 | 68* | -3
O=C1CS/C(=N\C(=O)N2c3ccccc3Sc3ccccc32)N1 | 7 | 88 | 95* | -8 | -21
CCOC(=O)c1ccc(N2CCN(C(=O)c3ccccc3)CC2)c(NC(=O)c2ccco2)c1 | 9 | 100 | 4 | 30 | -3
CCCCC(=O)Nc1ncc([N+](=O)[O-])s1 | -1 | 86 | 83* | -10 | -40
COC(=O)C1=C(C)N(CC2CC2)C(=O)N[C@H]1c1ccccc1 | 0 | 98 | 2 | -2 | 0
CC(C)Cc1cc(CN2CCC(CO)(Cc3cccc(C(F)(F)F)c3)CC2)[nH]n1 | 23 | 98 | -5 | -3 | 11
Cc1cccc(NC(=O)c2cc(NC(=O)C3CCCCC3C(=O)O)ccc2N2CCCCC2)c1 (stereo unspecified) | · | 79 | · | · | ·
CSc1ccc(/C=C2\CCn3c2nc2cc(C(=O)O)ccc2c3=O)cc1 | 52* | 109 | 8 | 19 | 7
O=C(CSc1nc(-c2ccccc2)cs1)Nc1nccs1 | -5 | 100 | 112* | -16 | 4
COc1cc(/C=N/O)c(Br)cc1OCC(=O)Nc1ccccc1C | 4 | 85 | 24 | -14 | -15
Cn1c2ccccc2c(=O)c2c(=O)n(C3CCCCC3)c(-c3ccco3)nc21 | 44 | 94 | -4 | 42 | -23
COc1ccc2nc(N3C(=O)/C(=C/c4ccccc4)NC3=S)sc2c1 | 92* | 96 | -9 | -2 | -10
O=C(Nn1cnnc1)c1ccccc1CCc1ccccc1 | -4 | 91 | -8 | 62* | 22
C=C1CCN([C@@H](C)C(=O)NCc2ccc(Cl)cc2)S(=O)(=O)c2ccccc21 | 2 | 104 | 0 | -4 | 5
COc1cc(/C=N/N=C(N)N)ccc1OCc1ccc(Cl)cc1 | 11 | 93 | -3 | 5 | -10
CC(C)=CCc1c(O)cc(O)c2c(=O)c3c(CC=C(C)C)c(O)ccc3oc12 | 106* | 99 | -7 | -1 | 2
Cc1cc(C)n(C(C)Sc2ccccc2)n1 (stereo unspecified) | -5 | 107 | -5 | 0 | -6
O=C(CSc1ccc2ccccc2n1)N/N=C/c1ccccc1O | 95* | 98 | -4 | -6 | -8
Cc1cccc(N2NC(=O)/C(=C/c3ccc(-c4ccc(Cl)c(C(=O)O)c4)o3)C2=O)c1 | -7 | · | 103* | -1 | -15
O=C(COc1ccc(-c2ccccc2)cc1)N/N=C/c1cc(O)ccc1Br | 98* | 106 | 3 | 2 | 13
Oc1ccc(Cl)cc1C1=NNC(c2cc(Br)cc3c2OCOC3)C1 (stereo unspecified) | 32 | 101 | 70* | 11 | -7
Cc1cc(C)c2ccc(/C=N/O)nc2c1O | 35 | 84 | 6 | -2 | 24
COc1ccc(OCCn2c(NC(=O)c3ccco3)nc3ccccc32)cc1 | 62* | 96 | 5 | -40 | -23
C=CCNC(=S)N/N=C(\C)c1ccccn1 | 81* | 91 | 115* | -1 | 3
Cc1ccc(S(=O)(=O)Nc2cccc3cccnc23)cc1 | ? | 90 | 7 | 0 | -35
CC(=O)Nc1nnc(-c2ccco2)o1 | 0 | 95 | 4 | -5 | -4
O=C(Nc1nnc(C2CC2)s1)c1cc(-c2ccccc2)nn1-c1ccccc1 | 73* | 104 | 55 | -2 | 11
